This is part of a sample that, as a whole, favours compounds with a hit. Of some 79,000 tested, about 15% had one in any assay. Values without a mark were called inactive. The source made the active and inactive calls. No stated cut-off is given here; in the data, active means growth inhibition above about 70%; inactive means the rest.

A short description of this experiment: NCI Yeast Anticancer Drug Screen. Data for the CLN2oe strain (AID 163).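 Further: 0% = growth of vehicle-only control cultures.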 To be noted: S. cerevisiae CLN2oe strain, hits give high values. As for the experimental part: Growth inhibition of yeast strains with defined genetic alterations is measured as a screen for potential anti-cancer activity. Selected strains with alterations in DNA damage repair or cell cycle control were exposed to compounds and growth inhibition was measured relative to vehicle treated controls. The strain used in this assay is CLN2oe

Take `COc1ccc2[nH]cc([C@@H]3C4CCC(C4)[C@H]3NCc3cccc(CN[C@H]4C5CCC(C5)[C@@H]4c4c[nH]c5ccc(OC)cc45)c3)c2c1`: the growth inhibition by setting is: (at 1.2 µM) 36%; (at 3.7 µM) 33%; (at 11.0 µM) 31%; (at 33.0 µM) 63%; (at 100.0 µM) 92% (active).
On the same counts, the results for `O=C(O)c1cc2ccccc2c2c1C(=O)c1ccccc1-2` are 13%, 28%, 64%, 96% (active) and 95% (active).
On the same counts, the results for `CCCCOC(=O)Nc1ccc(C)c(NC(=O)OCCCC)c1` are -11%, -19%, 11%, 31% and 38%.
On to `O=C1CC(=O)c2ccccc21`, for which the growth inhibition reads like this: (at 1.2 µM) -9%; (at 3.7 µM) -1%; (at 11.0 µM) 3%; (at 33.0 µM) 1%; (at 100.0 µM) 48%.
On the same counts, the results for `CC(C)CCCC(C)C1CCC2C3CCC4=CC(=O)/C(=C\O)CC4(C)C3CCC12C` (stereo not given) are -3%, -5%, -10%, -18% and 2%.
The matching figures for `Nc1ccc2c(c1)C(=O)c1ccc(F)cc1-2`: 5%, 7%, 11%, 20% and 16%.
On the same counts, the results for `O=[N+]([O-])c1cc(Cl)cnc1Br` are -4%, -1%, 4%, 4% and 8%.
For the compound `CCOC(=O)COc1c(OC)cc(C2C3=C(COC3=O)Oc3cc4c(cc32)OCO4)cc1OC` (stereo not given), the growth inhibition (at 1.2 µM) was -2%; the growth inhibition (at 3.7 µM) was -3%; the growth inhibition (at 11.0 µM) was 5%; the growth inhibition (at 33.0 µM) is 2%; the growth inhibition (at 100.0 µM) was 10%.

Source of the values: PubChem BioAssay (NCI).
